Data from PubChem BioAssay AID1851 (National Center for Advancing Translational Sciences (NCATS), 2009).
Hit rate of the full screen: of about 16,000 compounds, about 4,000 (25%) were called active. Another 26% or so got no clear call; they are omitted. Not all results are given here. Values without a mark were called inactive. The call rests on the fitted dose curve; in most records, active means well fitted curve in the direction sought with a large enough effect; inconclusive means small, poorly fitted or top-dose-only effect, or effect the other way; inactive means no such curve, though single readings can be large or run the other way.

Biological target: Cytochrome P450 2C9 (Homo sapiens) (UniProt P11712)
Sequence (P11712 whole entry, looked up): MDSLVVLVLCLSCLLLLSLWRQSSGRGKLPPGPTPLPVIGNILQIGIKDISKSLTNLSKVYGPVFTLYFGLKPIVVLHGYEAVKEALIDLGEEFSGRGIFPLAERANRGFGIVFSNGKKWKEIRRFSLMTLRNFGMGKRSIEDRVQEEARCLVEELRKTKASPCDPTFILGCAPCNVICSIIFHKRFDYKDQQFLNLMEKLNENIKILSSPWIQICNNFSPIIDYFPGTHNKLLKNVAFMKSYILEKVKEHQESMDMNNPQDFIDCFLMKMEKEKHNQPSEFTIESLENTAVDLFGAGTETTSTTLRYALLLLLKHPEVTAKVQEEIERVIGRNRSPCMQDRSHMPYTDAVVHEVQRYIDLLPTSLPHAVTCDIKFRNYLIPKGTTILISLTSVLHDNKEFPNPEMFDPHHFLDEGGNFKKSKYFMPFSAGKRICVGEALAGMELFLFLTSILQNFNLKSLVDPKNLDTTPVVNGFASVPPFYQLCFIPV
Assay: Cytochrome panel assay with activity outcomes
Settings: recombinant CYP, pro-luciferin dealkylation, luminescence, p450-cyp2c9; series mostly up to 57.1 µM; activity, negative = inhibition: at the top concentration
On the % scale 0 is the no-effect control and ±100 the full control effect.

Point of comparison: `CN(C(=O)Cc1ccccc1)[C@H](CN1CCCC1)c1ccccc1`, “activity, negative = inhibition” value -8.81%. Against it:
- C[C@@]12CC[C@@H]3c4ccc(O)cc4C[C@H](CCCCCCCCCS(=O)CCCC(F)(F)C(F)(F)F)[C@H]3[C@@H]1CC[C@@H]2O (stereo not given in full) — lower, -9.41%
- CN1CC[C@@]2(CCCN(C(=O)Oc3ccccc3)C2)C1 — higher, -0.577%
- CCN1CCN(c2ccc(NC(=O)C(C)C)cc2Cl)CC1 — lower, -14.2%
- C(=NC12CN3CN(CN(C3)C1)C2)c1cccs1 — lower, -20.8%
- Brc1c(NC2=NCCN2)ccc2nccnc12 — lower, -26.3%
- O=C(Nc1cccc(F)c1)N1CC2(CCN(C(=O)Oc3ccccc3)CC2)C1 — lower, -10.4%
- Nc1ncnc2c1ncn2[C@@H]1O[C@@H](COP(=O)(O)CP(=O)(O)OP(=O)(O)O)[C@H](O)[C@@H]1O — higher, -0.747%
- CCCN(CCC)[C@@H]1CCc2c(OC)cccc2[C@@H]1C — higher, -6.07%
- CCC(COC(=O)NC)NC(=O)Oc1ccccc1 (stereo not given) — higher, 21.5%
- N=C1c2ccccc2CN1NC(=O)c1ccc(Cl)cc1 — higher, -1.51%

Point of comparison: `CNC(C)(C)Cc1ccccc1`, “activity, negative = inhibition” value 15.3% [at 25.6 µM]. Against it:
- O=c1cc(-c2ccc(O)cc2)oc2c([C@H]3O[C@@H](CO)[C@@H](O)[C@@H](O)[C@@H]3O)c(O)cc(O)c12 — lower, -15% [at 25.6 µM]
- CC(=O)c1ccc2c(c1)N(CCCN(C)C)c1ccccc1S2 — higher, 20.6% [at 25.6 µM]
- CN1[C@@H](C[C@@H](O)c2ccccc2)CCC[C@@H]1C[C@H](O)c1ccccc1 — lower, -7.42% [at 25.6 µM]
- C=C1CC[C@H](O)C/C1=C/C=C1\CCC[C@]2(C)[C@H]1CC[C@H]2[C@@H](C)CCCC(C)C — lower, 1.21% [at 25.6 µM]

In the case of `CCS(=O)(=O)Nc1cccc(C(=C2CCCCC2)c2cnc[nH]2)c1`, the AC50 is reported as 0.631 µM (active).
`CN1C(=O)c2ccccc2Sc2ccc(C(=O)N3CCC4(CC3)OCCO4)cc21` was tested, and the AC50 was 8.91 µM (active).
`C=CCN1C(=O)c2ccccc2Sc2ccc(C(=O)N3CCC4(CC3)OCCO4)cc21` was tested, and the AC50 was 1.26 µM (active).
With `O=C(O)CN1CCN(CC(=O)O)CC(=O)[O][Hg][O]C(=O)C1` the AC50 was 1.26 µM (active).

In the case of `CC[C@@]1(O)C(=O)OCc2c1cc1n(c2=O)Cc2cc3ccccc3nc2-1`, the activity, negative = inhibition is reported as “inactive”.

Point of comparison: `O=c1[nH]cnc2[nH]cc(CN3CCCCC3)c12`, activity, negative = inhibition -6.24% [at 11.4 µM]. Against it:
- Cc1cc[c]([Sb]2[O][C@H]([C@H](O)[C@H](O)C(=O)O)[C@@H](CO)[O]2)cc1 — higher, 14% [at 11.4 µM]
- C[C@]12CC[C@H]3c4ccc(O)cc4CC[C@@H]3[C@H]1CC[C@@H]2OP(=O)(O)O — higher, 12.3% [at 11.4 µM]
- Nc1ccccc1O.O.O=C(O)[C@H]1[O][Sb][O][C@H]1C(=O)O — higher, 14.2% [at 11.4 µM]
